# Key:
# Test in all cases: DAPPL (digital affinity profiling via proximity ligation, sequencing); 10 mM Tris-HCl pH 7.5, 50 mM NaCl, 1 mM DTT, 4% glycerol, room temperature, 30 min; GST-TFs on glutathione beads, 16-mer random dsDNA library, 0.1% formaldehyde crosslink after washing; high values mean tight binding
# [1] = target: T1, FEV (Homo sapiens, UniProt Q99581 1-238); conditions: protein: recombinant; tags: N-terminal GST; dsDNA, one strand shown
# T1 sequence: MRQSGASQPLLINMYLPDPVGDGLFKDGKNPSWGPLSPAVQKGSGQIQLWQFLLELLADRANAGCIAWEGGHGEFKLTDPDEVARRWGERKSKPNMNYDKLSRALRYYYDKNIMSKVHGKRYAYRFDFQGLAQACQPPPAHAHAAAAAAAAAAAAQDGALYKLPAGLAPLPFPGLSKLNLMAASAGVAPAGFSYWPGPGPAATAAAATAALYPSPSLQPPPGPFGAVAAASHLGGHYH
# Outline: (§1)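 Each value of binding signal is a hexamer's read frequency for a factor divided by the same hexamer's frequency in the tag-only sample. Barcoded, bead-captured GST fusions of human transcription factors made in yeast were pooled with that sample and incubated with 200 nmole of a random double-stranded 16-mer DNA library in Tris/NaCl/DTT/glycerol buffer at room temperature for 30 min. Washing, 0.1% formaldehyde crosslinking, proximity ligation, PCR and Illumina NextSeq500 sequencing followed.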
# [2] = target: ETV5 (Homo sapiens, UniProt P41161 1-510); conditions: protein: recombinant; tags: N-terminal GST; dsDNA, one strand shown
# Sequence of ETV5 (P41161 whole entry): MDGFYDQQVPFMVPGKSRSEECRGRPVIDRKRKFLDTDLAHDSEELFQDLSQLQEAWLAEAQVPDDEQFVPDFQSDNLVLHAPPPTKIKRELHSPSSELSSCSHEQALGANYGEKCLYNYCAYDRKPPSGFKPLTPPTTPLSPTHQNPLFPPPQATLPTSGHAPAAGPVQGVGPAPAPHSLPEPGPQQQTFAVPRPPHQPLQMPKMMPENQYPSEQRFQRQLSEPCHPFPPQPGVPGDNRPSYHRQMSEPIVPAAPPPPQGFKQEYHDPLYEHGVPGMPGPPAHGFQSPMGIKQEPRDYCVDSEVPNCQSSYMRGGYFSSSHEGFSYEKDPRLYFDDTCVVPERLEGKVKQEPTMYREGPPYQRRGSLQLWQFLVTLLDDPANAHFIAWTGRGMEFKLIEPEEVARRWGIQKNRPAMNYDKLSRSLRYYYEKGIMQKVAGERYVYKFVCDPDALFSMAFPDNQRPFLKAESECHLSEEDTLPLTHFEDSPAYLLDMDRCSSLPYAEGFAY
# Outline: as §1
# [3] = target: HSF1 (Homo sapiens, UniProt Q00613 1-529); conditions: protein: recombinant; tags: N-terminal GST; chain copies: 3; dsDNA, one strand shown
# Sequence of HSF1 (Q00613 whole entry): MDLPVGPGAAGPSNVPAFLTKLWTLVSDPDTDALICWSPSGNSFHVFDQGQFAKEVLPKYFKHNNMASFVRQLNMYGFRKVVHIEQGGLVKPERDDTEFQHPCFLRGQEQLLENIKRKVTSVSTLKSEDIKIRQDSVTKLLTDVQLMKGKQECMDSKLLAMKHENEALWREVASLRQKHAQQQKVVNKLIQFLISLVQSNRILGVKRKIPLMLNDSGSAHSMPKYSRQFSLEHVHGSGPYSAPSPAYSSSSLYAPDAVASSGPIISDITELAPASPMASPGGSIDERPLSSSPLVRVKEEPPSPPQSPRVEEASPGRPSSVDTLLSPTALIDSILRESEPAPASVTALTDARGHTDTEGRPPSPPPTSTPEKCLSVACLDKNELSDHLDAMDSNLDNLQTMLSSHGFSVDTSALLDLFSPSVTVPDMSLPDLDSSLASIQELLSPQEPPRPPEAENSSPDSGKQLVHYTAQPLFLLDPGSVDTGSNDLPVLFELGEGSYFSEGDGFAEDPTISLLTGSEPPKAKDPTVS
# Outline: as §1
# [4] = target: T2, SPIC (Homo sapiens, UniProt Q8N5J4 1-248); conditions: protein: recombinant; tags: N-terminal GST; dsDNA, one strand shown
# T2 sequence: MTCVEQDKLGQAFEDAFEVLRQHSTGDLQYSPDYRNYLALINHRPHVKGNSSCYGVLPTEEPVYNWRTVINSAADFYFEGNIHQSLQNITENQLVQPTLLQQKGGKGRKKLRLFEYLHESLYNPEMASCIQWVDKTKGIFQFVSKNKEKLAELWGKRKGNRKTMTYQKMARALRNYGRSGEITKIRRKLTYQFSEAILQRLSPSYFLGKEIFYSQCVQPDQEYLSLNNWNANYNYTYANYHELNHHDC
# Outline: as §1
# [5] = target: ELF4 (Homo sapiens, UniProt Q99607 1-663); conditions: protein: recombinant; tags: N-terminal GST; dsDNA, one strand shown
# Sequence of ELF4 (Q99607 whole entry): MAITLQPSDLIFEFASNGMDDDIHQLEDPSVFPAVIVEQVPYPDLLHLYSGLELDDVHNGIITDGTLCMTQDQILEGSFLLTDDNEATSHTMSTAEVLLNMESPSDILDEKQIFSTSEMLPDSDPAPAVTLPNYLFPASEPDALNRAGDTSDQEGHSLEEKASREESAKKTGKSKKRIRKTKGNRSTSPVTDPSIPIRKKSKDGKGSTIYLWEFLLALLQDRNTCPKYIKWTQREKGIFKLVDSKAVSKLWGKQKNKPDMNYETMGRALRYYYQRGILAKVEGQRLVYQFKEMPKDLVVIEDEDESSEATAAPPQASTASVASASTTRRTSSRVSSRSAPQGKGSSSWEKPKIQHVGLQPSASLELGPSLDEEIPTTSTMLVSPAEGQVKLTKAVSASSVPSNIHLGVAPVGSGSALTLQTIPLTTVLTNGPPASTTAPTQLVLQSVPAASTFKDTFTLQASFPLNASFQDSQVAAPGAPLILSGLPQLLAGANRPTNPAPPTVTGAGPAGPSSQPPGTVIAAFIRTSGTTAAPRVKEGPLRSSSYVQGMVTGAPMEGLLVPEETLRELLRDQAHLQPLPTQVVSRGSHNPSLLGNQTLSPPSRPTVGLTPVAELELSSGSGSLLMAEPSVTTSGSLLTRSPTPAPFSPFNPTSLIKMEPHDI
# Outline: as §1
# [6] = target: T3, ELK4 (Homo sapiens, UniProt P28324-2 1-405); conditions: protein: recombinant; tags: N-terminal GST; dsDNA, one strand shown
# T3 sequence: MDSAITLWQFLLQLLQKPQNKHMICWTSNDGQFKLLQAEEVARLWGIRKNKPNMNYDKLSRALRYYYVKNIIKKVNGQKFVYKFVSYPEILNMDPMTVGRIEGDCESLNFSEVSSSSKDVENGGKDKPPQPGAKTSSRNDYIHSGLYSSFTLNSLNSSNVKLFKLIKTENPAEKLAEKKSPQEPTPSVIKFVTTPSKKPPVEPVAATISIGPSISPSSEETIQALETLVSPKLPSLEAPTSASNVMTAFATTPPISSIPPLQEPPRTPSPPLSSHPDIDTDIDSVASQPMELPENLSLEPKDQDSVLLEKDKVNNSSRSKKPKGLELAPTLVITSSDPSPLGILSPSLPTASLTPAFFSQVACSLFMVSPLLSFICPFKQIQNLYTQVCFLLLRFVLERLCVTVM
# Outline: as §1
# [7] = target: T4, ETV2 (Homo sapiens, UniProt O00321 1-342); conditions: protein: recombinant; tags: N-terminal GST; dsDNA, one strand shown
# T4 sequence: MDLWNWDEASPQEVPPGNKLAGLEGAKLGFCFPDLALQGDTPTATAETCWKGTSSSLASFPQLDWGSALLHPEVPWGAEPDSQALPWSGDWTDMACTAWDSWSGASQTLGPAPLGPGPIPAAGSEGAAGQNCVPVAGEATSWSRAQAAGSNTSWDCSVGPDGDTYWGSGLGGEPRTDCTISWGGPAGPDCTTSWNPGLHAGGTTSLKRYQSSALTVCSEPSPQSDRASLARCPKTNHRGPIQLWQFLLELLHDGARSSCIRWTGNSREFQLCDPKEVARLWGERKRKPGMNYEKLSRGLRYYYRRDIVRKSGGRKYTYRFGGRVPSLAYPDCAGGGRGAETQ
# Outline: as §1
# [8] = target: T5, ELF3 (Homo sapiens, UniProt P78545 1-371); conditions: protein: recombinant; tags: N-terminal GST; dsDNA, one strand shown
# T5 sequence: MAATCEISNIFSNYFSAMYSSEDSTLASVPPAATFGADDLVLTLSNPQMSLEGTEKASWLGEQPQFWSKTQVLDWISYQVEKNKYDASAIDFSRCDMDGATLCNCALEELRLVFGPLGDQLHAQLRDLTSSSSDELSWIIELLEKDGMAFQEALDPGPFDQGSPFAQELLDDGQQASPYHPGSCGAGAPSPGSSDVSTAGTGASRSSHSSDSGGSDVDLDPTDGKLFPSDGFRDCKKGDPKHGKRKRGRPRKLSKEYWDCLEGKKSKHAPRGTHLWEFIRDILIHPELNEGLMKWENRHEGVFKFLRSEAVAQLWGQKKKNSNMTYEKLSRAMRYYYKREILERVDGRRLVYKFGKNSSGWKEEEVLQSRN
# Outline: as §1
# [9] = target: CRX (Homo sapiens, UniProt O43186 1-299); conditions: protein: recombinant; tags: N-terminal GST; dsDNA, one strand shown
# Sequence of CRX (O43186 whole entry): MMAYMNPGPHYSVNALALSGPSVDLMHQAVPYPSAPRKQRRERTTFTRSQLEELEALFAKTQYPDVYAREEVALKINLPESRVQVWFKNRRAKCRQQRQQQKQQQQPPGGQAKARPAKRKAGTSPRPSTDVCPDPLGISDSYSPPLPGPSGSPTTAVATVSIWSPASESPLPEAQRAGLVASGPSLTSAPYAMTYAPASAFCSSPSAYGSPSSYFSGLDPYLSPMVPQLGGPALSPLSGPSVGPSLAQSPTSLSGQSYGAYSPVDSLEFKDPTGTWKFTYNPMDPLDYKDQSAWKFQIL
# Outline: as §1
# [10] = target: ETV1 (Homo sapiens, UniProt P50549 1-477); conditions: protein: recombinant; tags: N-terminal GST; dsDNA, one strand shown
# Sequence of ETV1 (P50549 whole entry): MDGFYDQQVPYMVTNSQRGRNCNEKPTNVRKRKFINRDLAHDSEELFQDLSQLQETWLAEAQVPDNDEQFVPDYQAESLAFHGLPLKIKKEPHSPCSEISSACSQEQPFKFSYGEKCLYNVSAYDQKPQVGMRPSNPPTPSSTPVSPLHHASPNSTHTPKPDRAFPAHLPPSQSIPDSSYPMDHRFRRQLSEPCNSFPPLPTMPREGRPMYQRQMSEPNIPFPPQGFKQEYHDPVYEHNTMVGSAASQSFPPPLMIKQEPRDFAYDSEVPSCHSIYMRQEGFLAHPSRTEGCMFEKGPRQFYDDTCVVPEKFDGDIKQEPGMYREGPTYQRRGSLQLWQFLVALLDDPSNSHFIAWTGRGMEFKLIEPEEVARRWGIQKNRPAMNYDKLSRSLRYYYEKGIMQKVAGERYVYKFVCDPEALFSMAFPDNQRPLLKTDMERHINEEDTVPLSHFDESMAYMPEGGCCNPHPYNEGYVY
# Outline: as §1
# [11] = target: T6, ERF (Homo sapiens, UniProt P50548 1-548); conditions: protein: recombinant; tags: N-terminal GST; dsDNA, one strand shown
# T6 sequence: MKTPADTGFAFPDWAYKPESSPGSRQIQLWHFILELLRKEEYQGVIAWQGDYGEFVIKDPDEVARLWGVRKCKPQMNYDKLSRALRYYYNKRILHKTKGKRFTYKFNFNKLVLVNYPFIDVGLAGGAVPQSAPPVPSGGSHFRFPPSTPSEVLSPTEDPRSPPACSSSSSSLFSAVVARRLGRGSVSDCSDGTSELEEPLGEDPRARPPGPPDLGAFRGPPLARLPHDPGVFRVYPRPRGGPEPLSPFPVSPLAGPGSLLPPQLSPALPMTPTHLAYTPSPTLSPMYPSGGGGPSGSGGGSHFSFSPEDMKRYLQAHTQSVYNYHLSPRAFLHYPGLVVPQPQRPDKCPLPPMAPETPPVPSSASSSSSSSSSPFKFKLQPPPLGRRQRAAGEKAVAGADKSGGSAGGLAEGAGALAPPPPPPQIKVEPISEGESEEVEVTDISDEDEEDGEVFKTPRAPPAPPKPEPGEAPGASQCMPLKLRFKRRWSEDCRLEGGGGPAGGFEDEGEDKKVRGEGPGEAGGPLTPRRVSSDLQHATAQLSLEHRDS
# Outline: as §1
# [12] = target: T7, ETV3L (Homo sapiens, UniProt Q6ZN32 1-361); conditions: protein: recombinant; tags: N-terminal GST; dsDNA, one strand shown
# T7 sequence: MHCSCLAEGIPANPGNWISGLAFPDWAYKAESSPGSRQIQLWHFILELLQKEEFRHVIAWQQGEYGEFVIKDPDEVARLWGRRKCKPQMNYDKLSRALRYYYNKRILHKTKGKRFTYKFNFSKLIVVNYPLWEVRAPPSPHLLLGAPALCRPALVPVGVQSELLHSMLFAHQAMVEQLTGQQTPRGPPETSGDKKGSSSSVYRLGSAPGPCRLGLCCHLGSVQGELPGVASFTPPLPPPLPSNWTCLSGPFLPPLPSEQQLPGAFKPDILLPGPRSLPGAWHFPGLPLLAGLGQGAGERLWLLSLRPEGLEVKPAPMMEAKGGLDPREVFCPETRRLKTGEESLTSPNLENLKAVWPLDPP
# Outline: as §1
# [13] = target: T8, ETS2 (Homo sapiens, UniProt P15036 1-469); conditions: protein: recombinant; tags: N-terminal GST; dsDNA, one strand shown
# T8 sequence: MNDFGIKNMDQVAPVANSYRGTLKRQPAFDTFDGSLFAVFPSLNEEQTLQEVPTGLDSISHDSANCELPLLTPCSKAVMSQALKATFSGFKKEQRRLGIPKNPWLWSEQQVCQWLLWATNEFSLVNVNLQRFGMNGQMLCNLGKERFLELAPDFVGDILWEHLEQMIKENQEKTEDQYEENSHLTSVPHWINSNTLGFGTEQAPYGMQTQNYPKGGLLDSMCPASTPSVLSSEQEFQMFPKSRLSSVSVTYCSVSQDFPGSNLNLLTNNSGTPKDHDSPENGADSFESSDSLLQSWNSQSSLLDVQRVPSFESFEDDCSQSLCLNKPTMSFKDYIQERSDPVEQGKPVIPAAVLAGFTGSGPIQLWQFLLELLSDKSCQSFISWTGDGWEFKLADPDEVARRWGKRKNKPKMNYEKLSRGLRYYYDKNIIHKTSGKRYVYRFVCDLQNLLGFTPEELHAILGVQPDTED
# Outline: as §1
# [14] = target: T9, SPDEF (Homo sapiens, UniProt O95238 1-335); conditions: protein: recombinant; tags: N-terminal GST; dsDNA, one strand shown
# T9 sequence: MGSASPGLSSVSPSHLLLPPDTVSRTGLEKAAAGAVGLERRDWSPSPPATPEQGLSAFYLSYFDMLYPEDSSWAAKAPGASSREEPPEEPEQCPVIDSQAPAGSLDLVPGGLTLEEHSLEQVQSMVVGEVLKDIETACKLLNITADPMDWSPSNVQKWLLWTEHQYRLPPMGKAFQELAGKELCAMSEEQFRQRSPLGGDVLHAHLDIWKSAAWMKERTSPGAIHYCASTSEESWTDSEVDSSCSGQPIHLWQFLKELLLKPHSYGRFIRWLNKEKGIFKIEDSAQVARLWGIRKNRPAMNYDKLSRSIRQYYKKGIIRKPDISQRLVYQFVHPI
# Outline: as §1
# [15] = target: T10, ETV7 (Homo sapiens, UniProt Q9Y603 1-341); conditions: protein: recombinant; tags: N-terminal GST; dsDNA, one strand shown
# T10 sequence: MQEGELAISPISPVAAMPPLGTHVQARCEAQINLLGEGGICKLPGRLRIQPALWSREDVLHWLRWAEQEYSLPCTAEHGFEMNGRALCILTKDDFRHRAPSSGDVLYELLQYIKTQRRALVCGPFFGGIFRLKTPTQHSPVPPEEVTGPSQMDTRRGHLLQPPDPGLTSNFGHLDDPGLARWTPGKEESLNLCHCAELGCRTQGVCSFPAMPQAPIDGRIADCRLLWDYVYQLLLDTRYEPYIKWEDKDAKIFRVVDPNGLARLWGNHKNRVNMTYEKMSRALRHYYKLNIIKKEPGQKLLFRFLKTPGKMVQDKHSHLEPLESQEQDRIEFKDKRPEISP
# Outline: as §1
# [16] = target: T11, ELF5 (Homo sapiens, UniProt Q9UKW6-2 1-255); conditions: protein: recombinant; tags: N-terminal GST; dsDNA, one strand shown
# T11 sequence: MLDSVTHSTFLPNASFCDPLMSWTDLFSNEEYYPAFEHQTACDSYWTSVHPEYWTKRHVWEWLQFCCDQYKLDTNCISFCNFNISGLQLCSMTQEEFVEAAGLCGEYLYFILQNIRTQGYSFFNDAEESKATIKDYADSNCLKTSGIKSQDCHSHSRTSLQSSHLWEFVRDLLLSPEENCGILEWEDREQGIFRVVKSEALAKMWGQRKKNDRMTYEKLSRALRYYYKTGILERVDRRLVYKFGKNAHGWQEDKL
# Outline: as §1
# [17] = target: T12, ETV3 (Homo sapiens, UniProt P41162-2 1-143); conditions: protein: recombinant; tags: N-terminal GST; dsDNA, one strand shown
# T12 sequence: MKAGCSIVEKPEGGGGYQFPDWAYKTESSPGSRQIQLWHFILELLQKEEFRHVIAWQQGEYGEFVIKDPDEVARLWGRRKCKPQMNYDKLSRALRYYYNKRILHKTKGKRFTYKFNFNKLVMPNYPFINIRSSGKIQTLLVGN
# Outline: as §1
# [18] = target: ETV6 (Homo sapiens, UniProt P41212 1-452); conditions: protein: recombinant; tags: N-terminal GST; dsDNA, one strand shown
# Sequence of ETV6 (P41212 whole entry): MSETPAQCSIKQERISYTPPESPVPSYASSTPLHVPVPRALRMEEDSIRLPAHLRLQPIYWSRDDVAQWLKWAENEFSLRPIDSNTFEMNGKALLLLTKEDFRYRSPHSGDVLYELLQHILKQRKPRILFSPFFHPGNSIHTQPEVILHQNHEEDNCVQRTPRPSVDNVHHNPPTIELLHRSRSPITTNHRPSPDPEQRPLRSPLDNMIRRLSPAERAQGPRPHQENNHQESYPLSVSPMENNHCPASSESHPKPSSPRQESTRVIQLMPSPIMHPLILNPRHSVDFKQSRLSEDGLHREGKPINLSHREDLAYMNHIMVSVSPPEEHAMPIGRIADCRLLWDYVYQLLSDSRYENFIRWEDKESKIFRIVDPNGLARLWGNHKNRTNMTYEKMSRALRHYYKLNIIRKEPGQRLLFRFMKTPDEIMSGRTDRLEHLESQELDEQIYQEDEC
# Outline: as §1
sequence,measurement,setting,value
CTCCCT,binding signal,[1],"1.44 fold enrichment (6-mer frequency, TF over GST control)"
same,binding signal,[2],"1.73 fold enrichment (6-mer frequency, TF over GST control)"
same,binding signal,[3],"1.32 fold enrichment (6-mer frequency, TF over GST control)"
same,binding signal,[4],"1.38 fold enrichment (6-mer frequency, TF over GST control)"
same,binding signal,[5],"1.59 fold enrichment (6-mer frequency, TF over GST control)"
same,binding signal,[6],"1.41 fold enrichment (6-mer frequency, TF over GST control)"
same,binding signal,[7],"1.51 fold enrichment (6-mer frequency, TF over GST control)"
same,binding signal,[8],"1.48 fold enrichment (6-mer frequency, TF over GST control)"
same,binding signal,[9],"1.36 fold enrichment (6-mer frequency, TF over GST control)"
same,binding signal,[10],"1.44 fold enrichment (6-mer frequency, TF over GST control)"
same,binding signal,[11],"1.72 fold enrichment (6-mer frequency, TF over GST control)"
same,binding signal,[12],"1.54 fold enrichment (6-mer frequency, TF over GST control)"
same,binding signal,[13],"1.57 fold enrichment (6-mer frequency, TF over GST control)"
same,binding signal,[14],"1.53 fold enrichment (6-mer frequency, TF over GST control)"
same,binding signal,[15],"1.52 fold enrichment (6-mer frequency, TF over GST control)"
same,binding signal,[16],"1.41 fold enrichment (6-mer frequency, TF over GST control)"
same,binding signal,[17],"1.55 fold enrichment (6-mer frequency, TF over GST control)"
same,binding signal,[18],"1.37 fold enrichment (6-mer frequency, TF over GST control)"
